Assay results from PubChem BioAssay (NCI).
This is part of a sample that, as a whole, favours compounds with a hit. Of some 83,000 tested, about 20% had one in any assay.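 Activity criterion: percent growth below 10, measured after cells in 96-well plates were exposed to a single compound concentration for 48 hours.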 Calls of active or inactive are those of the source.

What was measured:
Experiment in all cases: NCI-60 one-dose screen, 48 h (100 = growth as untreated, 0 = no growth, -100 = all killed)
Conditions in all cases: 10 µM unless noted
NCI/ADR-RES ovarian = tested on: NCI/ADR-RES ovarian
T-47D breast = tested on: T-47D breast
BT-549 breast = tested on: BT-549 breast
MDA-MB-435 melanoma = tested on: MDA-MB-435 melanoma
SW-620 colon = tested on: SW-620 colon
MCF7 breast = tested on: MCF7 breast
HCT-116 colon = tested on: HCT-116 colon
HCC-2998 colon = tested on: HCC-2998 colon
KM12 colon = tested on: KM12 colon

Measured: growth

Fc1ccc(N2COOC3(OOC2)C2CC4CC(C2)CC3C4)cc1
inactive: NCI/ADR-RES ovarian 53.2% | T-47D breast 75.7% | BT-549 breast 95.4% | MDA-MB-435 melanoma 94.4% | SW-620 colon 109% | MCF7 breast 76.1% | HCT-116 colon 90.9% | HCC-2998 colon 106% | KM12 colon 82.7%

CC[C@H](C)[C@H](NC(=O)[C@H]1CCCCN1C)C(=O)N(C)[C@H](C[C@@H](OC(C)=O)c1nc(C(=O)NC23CC(C(=O)OC)(C2)C3)cs1)C(C)C
inactive: NCI/ADR-RES ovarian 10% | T-47D breast 64.4% | SW-620 colon 39.4% | MCF7 breast 12.1% | HCC-2998 colon 10.4%
active: BT-549 breast -39.2% | MDA-MB-435 melanoma -14.1% | HCT-116 colon 5.83% | KM12 colon 0.539%

CC(=O)O[C@H]1CC[C@@]2(C)C(=CC[C@H]3[C@@H]4C[C@@H](N5CC5)[C@H](C(C)=O)[C@@]4(C)CC[C@@H]32)C1
inactive: NCI/ADR-RES ovarian 92.9% | T-47D breast 88.3% | BT-549 breast 100% | MDA-MB-435 melanoma 99.9% | SW-620 colon 89.6% | MCF7 breast 72.8% | HCT-116 colon 85.9% | HCC-2998 colon 106% | KM12 colon 106%

CC[C@H](C)[C@H](NC(=O)[C@H]1CCCCN1C)C(=O)N(C)[C@H](C[C@@H](OC(C)=O)c1cccc(C(=O)N[C@@H](Cc2ccccc2)C[C@H](C)C(=O)O)n1)C(C)C
inactive: NCI/ADR-RES ovarian 15.6% | T-47D breast 66.8% | SW-620 colon 28.3% | MCF7 breast 14.7% | HCC-2998 colon 17.1%
active: BT-549 breast -18.7% | MDA-MB-435 melanoma -48.8% | HCT-116 colon -0.292% | KM12 colon -6.52%

C[C@@]1(CCCCCCCCCc2ccc(O)cc2)C[C@]2(C)OC(=O)C[C@@H]2OO1
inactive: NCI/ADR-RES ovarian 53.4% | T-47D breast 83.9% | BT-549 breast 102% | MDA-MB-435 melanoma 109% | SW-620 colon 103% | MCF7 breast 117% | HCT-116 colon 77.5% | HCC-2998 colon 105% | KM12 colon 127%

COC(=O)CC[C@H](Cc1ccccc1)NC(=O)c1csc([C@@H](C[C@H](C(C)C)N(C)C(=O)[C@@H](NC(=O)[C@H]2CCCCN2C)C(C)C)OC(C)=O)n1
active: BT-549 breast -22.4% | MDA-MB-435 melanoma 1.58%
inactive: NCI/ADR-RES ovarian 30.4% | T-47D breast 77.8% | SW-620 colon 35.8% | MCF7 breast 17.1% | HCT-116 colon 20.8% | HCC-2998 colon 42.4% | KM12 colon 24.8%

CC1=C(CCCOC(=O)[C@H](N)CC(C)C)C2=C(C)C3(CC3)[C@@](C)(O)C(=O)C2=C1
active: NCI/ADR-RES ovarian 3.96% | T-47D breast 5.21% | BT-549 breast -9.68% | HCT-116 colon 9.3% | HCC-2998 colon 0.215%
inactive: MDA-MB-435 melanoma 69.8% | SW-620 colon 87.1% | MCF7 breast 37.8% | KM12 colon 79.8%

CC[C@H](C)[C@@H]1OC(=O)C(C)(C)[C@H](O)[C@H](Cc2ccccc2)OC(=O)[C@H](C(C)C)OC(=O)[C@@H](NC(=O)c2cccc(NC=O)c2O)[C@@H](C)OC1=O
inactive: NCI/ADR-RES ovarian 53.4% | T-47D breast 33.2% | BT-549 breast 53.8% | MDA-MB-435 melanoma 53.2% | SW-620 colon 60.8% | MCF7 breast 40% | HCT-116 colon 36.5% | KM12 colon 53.5%

COc1cc(C=Nc2cc(Cl)cc(Cl)c2)ccc1N(CCCl)CCCl
inactive: NCI/ADR-RES ovarian 85.2% | T-47D breast 95.4% | BT-549 breast 85.4% | MDA-MB-435 melanoma 95.5% | SW-620 colon 75.5% | MCF7 breast 84.2% | HCT-116 colon 90.4% | KM12 colon 51.1%

O=C(O)c1c(Cl)n(Cc2ccc(O)cc2)c2ccc(O)cc12
inactive: NCI/ADR-RES ovarian 118% | T-47D breast 118% | BT-549 breast 99.4% | MDA-MB-435 melanoma 87% | SW-620 colon 101% | MCF7 breast 101% | HCT-116 colon 95% | HCC-2998 colon 119% | KM12 colon 107%

CC(=O)O[C@H]1C(=O)[C@@]2(C)[C@H]([C@H](OC(=O)c3ccccc3)[C@]3(O)C[C@H](OC(=O)[C@H](OC(=O)OC[C@H]4COC(C)(C)O4)[C@@H](NC(=O)c4ccccc4)c4ccccc4)C(C)=C1C3(C)C)[C@]1(OC(C)=O)CO[C@@H]1C[C@@H]2O
inactive: NCI/ADR-RES ovarian 70.1% | T-47D breast 31.3% | SW-620 colon 27.8% | KM12 colon 11.9%
active: BT-549 breast 9.68% | MDA-MB-435 melanoma -73.7% | MCF7 breast 9.62% | HCC-2998 colon 1.92%

COC(=O)[C@@H](C)C[C@H](Cc1ccccc1)NC(=O)c1csc(CC[C@H](C(C)C)N(C)C(=O)[C@@H](NC(=O)[C@H]2CCCCN2C)C(C)C)n1
inactive: NCI/ADR-RES ovarian 53.1% | T-47D breast 56.8% | SW-620 colon 30.6% | MCF7 breast 20.3% | HCC-2998 colon 24.5% | KM12 colon 16.2%
active: BT-549 breast 7.17% | MDA-MB-435 melanoma -48.6% | HCT-116 colon 3.72%

CCCCCCCOC(C(=O)OCCN(CC)CC)(c1ccccc1)c1ccccc1
inactive: NCI/ADR-RES ovarian 97.8% | T-47D breast 86% | BT-549 breast 88.3% | MDA-MB-435 melanoma 98.2% | SW-620 colon 77.3% | MCF7 breast 115% | HCT-116 colon 58% | HCC-2998 colon 88.5% | KM12 colon 78.4%

CCOC(=S)S[C@H]1C[C@@H]2[C@H](CC[C@]3(C)C(=O)CC[C@@H]23)[C@@]2(C)CCC(=O)C=C12
inactive: NCI/ADR-RES ovarian 102% | T-47D breast 108% | BT-549 breast 105% | MDA-MB-435 melanoma 101% | SW-620 colon 105% | MCF7 breast 90.6% | HCC-2998 colon 106% | KM12 colon 101%

COP(=S)(N1CC1)N1CC1
inactive: NCI/ADR-RES ovarian 103% | T-47D breast 94.8% | BT-549 breast 118% | MDA-MB-435 melanoma 105% | SW-620 colon 103% | MCF7 breast 102% | HCT-116 colon 109% | HCC-2998 colon 105% | KM12 colon 116%

O=C(O)C1C(C(=O)O)C2(Cl)C(Cl)=C(Cl)C1(Cl)C2(Cl)Cl.[Hg] (stereo not given)
inactive: NCI/ADR-RES ovarian 102% | T-47D breast 58% | BT-549 breast 88.1% | MDA-MB-435 melanoma 99.7% | SW-620 colon 86.7% | MCF7 breast 52.2% | HCT-116 colon 90.4% | HCC-2998 colon 116% | KM12 colon 96.7%

CC12CCC3C(CCC4Cc5[nH]c6ccccc6c5CC43C)C1CCC2O (stereo not given)
active: MDA-MB-435 melanoma -25.2% | MCF7 breast 5.13%
inactive: NCI/ADR-RES ovarian 38.4% | T-47D breast 29.2% | BT-549 breast 60.4% | SW-620 colon 11.5% | HCT-116 colon 23.3% | KM12 colon 23.3%

C[C@]12CC[C@H]3[C@@H](CC[C@]4(O)C[C@@H](O[C@@H]5O[C@H](CO)[C@@H](O[C@@H]6OC[C@@H](O)[C@H](O)[C@H]6O)[C@H](O)[C@H]5O)CC[C@]34C=O)[C@@]1(O)CC[C@@H]2C1=CC(=O)OC1
active: NCI/ADR-RES ovarian -66.3% | T-47D breast 2.52% | BT-549 breast 5.05% | SW-620 colon 8.41% | MCF7 breast 3.61%
inactive: MDA-MB-435 melanoma 16.9% | HCC-2998 colon 38.8% | KM12 colon 16.9%

COC[C@@H]1C[C@@]2(C)[C@@H](CC[C@@H]3[C@@H]2CC[C@@]2(C)[C@H]3CC[C@]2(C)O)CC1=O
inactive: NCI/ADR-RES ovarian 101% | T-47D breast 88.2% | BT-549 breast 89.1% | MDA-MB-435 melanoma 108% | SW-620 colon 110% | MCF7 breast 92.7% | HCC-2998 colon 94.9% | KM12 colon 101%

COC(=O)C1OC(Oc2ccc(N(CCCl)CCCl)cc2)C(OC(C)=O)C(OC(C)=O)C1OC(C)=O (stereo not given)
inactive: NCI/ADR-RES ovarian 92.9% | T-47D breast 77.4% | BT-549 breast 95.3% | MDA-MB-435 melanoma 93.2% | SW-620 colon 75.4% | MCF7 breast 57.8% | HCC-2998 colon 96%

Fc1ccc2c(c1)c(-c1nc(-c3c[nH]c4ncccc34)cs1)cn2CCN1CCOCC1
inactive: NCI/ADR-RES ovarian 33.6% | BT-549 breast 49.6% | MDA-MB-435 melanoma 21.5% | SW-620 colon 62.9% | MCF7 breast 29.7% | HCT-116 colon 52.6% | HCC-2998 colon 92.9% | KM12 colon 32.2%
active: T-47D breast 7.41%

CCCCCCCC(=O)OCC(=O)[C@]1(O)Cc2c(O)c3c(c(O)c2[C@@H](OC2CC(N)C(O)C(C)O2)C1)C(=O)c1c(OC)cccc1C3=O (stereo not given in full)
inactive: NCI/ADR-RES ovarian 50.7%
active: T-47D breast -69.2% | BT-549 breast -84% | MDA-MB-435 melanoma -80.5% | SW-620 colon -62.5% | MCF7 breast -94.4% | HCT-116 colon -73.4% | HCC-2998 colon -90.1% | KM12 colon -96.2%

C[CH2][Sn]([Cl])([Cl])[CH2]C.Oc1ccccc1C=NCCN=Cc1ccccc1O
inactive: NCI/ADR-RES ovarian 106% | T-47D breast 90% | BT-549 breast 117% | MDA-MB-435 melanoma 108% | SW-620 colon 99.7% | MCF7 breast 131% | HCT-116 colon 112% | KM12 colon 106%

[Cl][Hg][c]1cc[c]([Hg][Cl])o1
inactive: NCI/ADR-RES ovarian 69.3% | BT-549 breast 14% | MDA-MB-435 melanoma 55.1% | SW-620 colon 12.3% | HCT-116 colon 30.7% | HCC-2998 colon 106% | KM12 colon 76%
active: T-47D breast -7.76% | MCF7 breast -18.6%

CCCCCCCCCCCCCCCCCC1OC[C@H](COC(=O)O[C@@H](C(=O)O[C@H]2C[C@@]3(O)[C@@H](OC(=O)c4ccccc4)[C@@H]4[C@]5(OC(C)=O)CO[C@@H]5C[C@H](O)[C@@]4(C)C(=O)[C@H](OC(C)=O)C(=C2C)C3(C)C)[C@@H](NC(=O)c2ccccc2)c2ccccc2)O1 (stereo not given in full)
inactive: NCI/ADR-RES ovarian 103% | T-47D breast 50.4% | BT-549 breast 53.8% | SW-620 colon 46.9% | MCF7 breast 25.9% | HCT-116 colon 17.8% | HCC-2998 colon 54.1% | KM12 colon 26.4%
active: MDA-MB-435 melanoma -29.7%

ClCCN(CCCl)c1ccc(/C=N/Nc2ncnc3nc[nH]c23)cc1
inactive: NCI/ADR-RES ovarian 98.4% | T-47D breast 59.8% | BT-549 breast 95% | MDA-MB-435 melanoma 79.9% | SW-620 colon 77.6% | MCF7 breast 42.5% | HCC-2998 colon 94.6% | KM12 colon 96.6%

COC(=O)[C@@H](C)C[C@H](Cc1ccccc1)NC(=O)c1csc([C@@H](C[C@H](C(C)C)N(C)C(=O)[C@@H](NC(=O)[C@H]2CCCCN2C)C2CCCCC2)OC(C)=O)n1
inactive: NCI/ADR-RES ovarian 10.6% | T-47D breast 39.1% | SW-620 colon 19.1% | MCF7 breast 18.3% | HCC-2998 colon 10.3%
active: BT-549 breast -11.8% | MDA-MB-435 melanoma -47.6% | HCT-116 colon -22.1% | KM12 colon 2.88%

N#C[Se]Cc1cc(-c2ccccc2)n(-c2ccc(S(N)(=O)=O)cc2)n1
active: T-47D breast -1.52% | BT-549 breast -34.6% | MDA-MB-435 melanoma -28.8% | SW-620 colon -18.4% | MCF7 breast -26.1% | KM12 colon -78.9%
inactive: NCI/ADR-RES ovarian 35.4% | HCC-2998 colon 25.1%
